Each structure is given as a SMILES string. Out of some 48,000 compounds screened, about 13,000 (27%) showed an effect of 50% or more. The list shows a part of the results.

This experiment deals with Wolbachia pipientis. The experiment can be described thus: Anti-Wolbachia Cell-Based Screen. The experiment is classed as functional. More on the design: scale not given: in the data most compounds retested in dose-response had high values. Particulars: 5 µM.
Consider `CN(C(=O)CNc1ccc(C#N)cc1)C1CCN(c2ccccn2)CC1`, for which the “Percent Effect” value was found to be 6.622%.

Regarding `CC(C)CC1(C(=O)NCCc2nncn2C2CC2)CCC1`, the “Percent Effect” value is -4.64%. Consider `COCCNC(=O)C(C)N1CCN(C)CC1.O=C(O)C(=O)O` (centres undefined), for which the “Percent Effect” value is on record as 114.3%. As for `Cc1nc(C(Cc2ccsc2)NC(=O)CCN2CCOCC2)sc1C` (centres undefined), the “Percent Effect” value was 158.4%. For the compound `CCc1cc(N2C[C@H](C3CC3)[C@@H](N)C2)nc(N2CCOCC2)n1`, the “Percent Effect” value is recorded as -5.197%. As to `COc1cc(C)sc1C(=O)N1CCC(Nc2cccnc2)CC1`, the “Percent Effect” value was -10.68%. Turning to `CN1C(=O)COc2ccc(C(=O)Cn3cnc4ccsc4c3=O)cc21`, the “Percent Effect” value was 115.3%. Turning to `CS(=O)(=O)NC[C@H]1Cn2c(-c3ccc(F)cc3)cnc2CO1`, the “Percent Effect” value came to -20.98%. Take `COc1ccc(S(=O)(=O)N2CCn3cnc(COCC4CC4)c3C2)cc1`: the “Percent Effect” value is -5.165%. Then `COCC1c2c(cnn2C)CCN1C(=O)c1cc(C)on1.O=C(O)C(F)(F)F` (centres undefined), with 103.5%; and `NC(=O)C1CCCN1CCCc1ccc(C(F)(F)F)cc1` (centres undefined), with -6.15%. As for `Cc1nn(C)c(C)c1C1CCCN1C(=O)c1ccnc(N(C)C)c1` (centres undefined), the “Percent Effect” value is on record as 114%. As for `CCc1ccc(CN2CC[C@H]3[C@H]2CC(=O)N3Cc2cccc(C)n2)o1.O=C(O)C(F)(F)F.O=C(O)C(F)(F)F`, the “Percent Effect” value came out at 105.5%. In the case of `CCC1CCCN(S(=O)(=O)c2cnn(C)c2)C1` (centres undefined), the “Percent Effect” value is given as 12.29%. Under `COCCC(=O)N1CCC(c2ccc3c(NC(C)C)n[nH]c3n2)C1` (centres undefined) stands 74.92%; under `CC(C)(C)c1ncc(C(=O)N2CCN(C(=O)c3ccc[nH]3)CC2)c(O)n1`, -10.28%; under `CN(C)CCOCC1CN(C(=O)[C@H]2CCCO2)Cc2ccnn2C1` (some centres undefined), -10.91%. For the compound `O=C(O)C(F)(F)F.O=C1CC2(CCCCN2C(=O)Cc2ccccc2)CN1c1cccnc1` (centres undefined), the “Percent Effect” value is -0.631%.

`Cc1ncsc1C(=O)NCC1SCCc2ccccc21` (centres undefined): the “Percent Effect” value is given as 15.22%. Consider `CCNC(c1ccc(Cl)cc1)c1cccnc1` (centres undefined), for which the “Percent Effect” value worked out at 74.82%.

Take `CCCC(NC(=O)c1cc(C)n(C2CC2)c1C)c1nnn[nH]1` (centres undefined): the “Percent Effect” value is 4.085%. Under `Cc1ccc(CN(C)C(=O)CN2CCOC(Cn3cccn3)C2)o1` (centres undefined) stands 114.2%; under `Cc1ccc(C2(O)CCN(C(=O)Cn3cc(C)c(=O)[nH]c3=O)CC2)nc1`, 116.3%. `O=C(c1ccc2ccccc2c1)C1CCCN(C(=O)Cn2cnnn2)C1` (centres undefined): the “Percent Effect” value turned out to be -17.21%. As for `CC(=O)N(C)c1nc(Cn2nnnc2C2CCCC2)cs1`, the “Percent Effect” value was 98.73%.

As to `CC[C@@H]1N(Cc2ccc(OC)cc2)CCC[C@]12CCC(=O)N2CCOC.O=C(O)C(F)(F)F`, the “Percent Effect” value is reported as 91.26%. Then `CO[C@@H]1CC[C@H]2[C@H]1OCCN2C(=O)C1=CCCC1`, with 4.441%; and `O=C(c1ccc2c(c1)[nH]c(=O)n2C1CCCC1)N1CC(O)C1`, with -1.674%.

Take `CC(NC1(CNC(=O)CC(C)(C)C)CCOCC1)c1ccccc1` (centres undefined): the “Percent Effect” value is reported as 7.994%. As for `CCc1nsc(N2CCCN(C(=O)c3ccc(CC)o3)CC2)n1`, the “Percent Effect” value is on record as 0.3515%.

Take `CCN1CC2(CC1=O)CN(Cc1cccs1)CCN(C(=O)C(C)C)C2` (centres undefined): the “Percent Effect” value was 9.795%. As to `CCN1CC(COc2ccccc2)Oc2ncccc2S1(=O)=O` (centres undefined), the “Percent Effect” value was determined as 122.7%.

With `COCCCS(=O)(=O)N1CCN(Cc2cccn2C)CC1`, the “Percent Effect” value is given as -42.29%. On to `O=C(Cn1c(=O)n(Cc2ccco2)c2ncccc21)NC1CCCCC1`, for which the “Percent Effect” value is listed as -5.913%. As to `COc1ccc([C@@H]2C[C@H](NC(C)=O)C[C@H](CCc3ccccc3)O2)cn1`, the “Percent Effect” value was 7.698%.

In the case of `CCc1oc(C(=O)N2CC[C@H]3CC[C@@H](C2)N3)cc1CN(CC)CC`, the “Percent Effect” value was found to be 112%. For `Cc1cc(CN(C)Cc2ncc(-c3cccs3)o2)no1`, the “Percent Effect” value came out at -12.35%.

As to `COCCN(C)C(C(=O)O)c1cc(Cl)ccc1OC` (centres undefined), the “Percent Effect” value is reported as -4.575%. Under `COc1cc(Cl)ccc1C(=O)NCc1n[nH]c(C)n1` stands -9.051%; under `O=C(C1CCCCC1)N1CCC(n2nc(-c3ccco3)ccc2=O)CC1`, 79.69%. With `CCC(=O)N1CCc2c(O)nc(C3CCCCN3C(=O)C3CC3)nc2C1` (centres undefined), the “Percent Effect” value was 88.1%. As to `CN1CCN(Cc2cccnc2)C2(CCN(Cc3ccccn3)C2)C1=O.O=C(O)C(F)(F)F.O=C(O)C(F)(F)F.O=C(O)C(F)(F)F` (centres undefined), the “Percent Effect” value is 9.415%. In the case of `c1ccc(-c2cnn3cc(CN4CCC5(CCO5)CC4)cnc23)cc1`, the “Percent Effect” value is on record as -14.3%. On to `CC(=O)N1CCCC(C(=O)Nc2ccccc2Cc2ccccc2)C1` (centres undefined), for which the “Percent Effect” value came to 4.475%.

As for `CN(C)Cc1cc(CC2(NCc3ccc(C#N)cc3)COC2)no1`, the “Percent Effect” value was 1.695%. Regarding `CCC(CC)C(CNC(=O)Nc1ccc(C)cc1)N1CCOCC1` (centres undefined), the “Percent Effect” value is on record as 4.516%. On to `CC(C(=O)Nc1cccc(N2CCCCC2)c1)n1cncn1` (centres undefined), for which the “Percent Effect” value is listed as 4.529%. Then `CCN(CC)CCN(C)c1nc(-c2ccc(Cl)cc2)nc2c1CNC2`, with -44.78%; and `COc1c(C)cnc(CN(C)C(=O)c2ccccc2F)c1C`, with -7.265%; and `COCCc1noc(CN2CC(n3nc(C)cc3C)C2)n1`, with 87.49%.

In the case of `Cc1cnc(N2CC[C@H]3[C@@H]2CCC(=O)N3c2cccnc2)nc1.O=C(O)C(F)(F)F.O=C(O)C(F)(F)F`, the “Percent Effect” value was -6.762%.

As for `COCc1nc(N(C)C)ncc1C(=O)NC(C)C`, the “Percent Effect” value is given as 11.32%.

Regarding `Cc1nn(C)c(C)c1CCC(=O)N1CCN(CCn2cncn2)CC1`, the “Percent Effect” value was 2.467%. Then `COCCN(C)C[C@@H]1CCC[C@@H]2CN(Cc3ccc(OC)nc3)C[C@@H]21.O=C(O)C(F)(F)F.O=C(O)C(F)(F)F`, with 8.299%. As to `Cc1csc(C(=O)N2CCC(O)(CN3CCc4ccccc4C3)C2)c1` (centres undefined), the “Percent Effect” value was 114.3%. As to `CCOCCC(=O)N(C)Cc1noc(C(C)C)n1`, the “Percent Effect” value is reported as -6.768%. Under `Cc1ccsc1[C@@H]1CCN(C(=O)Cn2cc3ccccc3n2)C[C@H]1O` stands -6.576%; under `CCOCC(=O)N1CCC(Oc2ccc(C(F)(F)F)cn2)CC1`, 5.97%.

For the compound `N#Cc1cccc(CN2CCCC2Cn2cncn2)c1` (centres undefined), the “Percent Effect” value is -16.52%. As for `CCn1c(C)cc(C(=O)N2CCCC(c3nc(C)no3)C2)c1C` (centres undefined), the “Percent Effect” value worked out at 12.03%.

`CN1CC(Oc2ccc(Cl)cc2)=NC(SCC(=O)Nc2ccccc2)=N1`: the “Percent Effect” value was 25.95%. With `CC1CCC(O)(CN2CCN(CCNC(=O)C3CCC3)CC2)CC1` (centres undefined), the “Percent Effect” value stood at 8.242%.

As for `CCOC(=O)NCCC(=O)NCc1ccnc(Oc2ccc(F)cc2)c1`, the “Percent Effect” value is 11.47%. Under `COCCOc1ncccc1CNC(=O)N1CCOCC1` stands -0.8625%; under `COc1cccc(NC(=O)NC(C)c2ccc3c(c2)CC(=O)N3)c1` (centres undefined), -1.814%; under `O=C(CSc1ccc2c(c1)OCCO2)NS(=O)(=O)C1CCCCC1`, -3.835%.

On to `O=C(N[C@@H]1CN(Cc2cccs2)[C@@H]2COC[C@@H]21)C1CCC1.O=C(O)C(F)(F)F`, for which the “Percent Effect” value is given as -6.502%. In the case of `NCCn1cc(C(=O)NCc2ccccc2Cn2cccn2)nn1`, the “Percent Effect” value is -26.32%. As to `COc1ccnc(N(C)Cc2csc(C)n2)n1`, the “Percent Effect” value was found to be -11.41%.

As for `CCCc1nc(CNC(=O)Cc2csc(C)n2)cs1`, the “Percent Effect” value worked out at -2.31%. Under `O=C(c1cccnc1Oc1ccc(Cl)cc1)N1CC[C@@H](O)C1` stands 158.3%; under `Cc1cnc(C(=O)N2CCC3(CCN(Cc4ccccn4)C3=O)C2)cn1.O=C(O)C(F)(F)F` (centres undefined), 102.4%. Turning to `CCn1nc(C)c2ncnc(NCCCN3CCOCC3)c21`, the “Percent Effect” value is recorded as 9.832%. As for `COc1ccc2c(c1)C1(CCN(Cc3ccoc3)CC1)N(C)CC2`, the “Percent Effect” value is listed as -15.48%. For the compound `Cc1ccc(Oc2ncccc2C(=O)N(C)CC2OCCO2)c(C)c1`, the “Percent Effect” value came to 132.9%.

Regarding `Cc1sc2nc(CCN)nc(N3CCC(N4CCCC4)CC3)c2c1C`, the “Percent Effect” value was determined as -8.408%.

`CC1CCCN(C(=O)c2cn(-c3ccc(C(F)(F)F)cn3)nn2)C1` (centres undefined): the “Percent Effect” value is listed as -4.176%. As for `Cc1cc(-c2ccc(C(C)N3CCCCC3)cc2)cnc1N` (centres undefined), the “Percent Effect” value is recorded as 11.64%. Turning to `O=C(O)c1ccccc1C1CCN(Cc2ccc(-c3cc[nH]n3)o2)C1` (centres undefined), the “Percent Effect” value turned out to be 111.1%.

The record behind these values is ChEMBL document CHEMBL3988442, “University of Dundee, Small-Polar-MMV Screening Library” (2021).
